From the supplement of paper PMC12669032
Several values for one entry are separate records, joined by “and”; a condition that tells them apart may be missing. Equal values may be shown once. Unmarked numbers belong to inactive results.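 The calls were made as follows: active = AUC reduced over 20% with Padj below 0.05 in at least 2 of 3 replicates; inactive = otherwise.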

system: Eubacterium rectale; assay: growth AUC relative to DMSO control (median of replicates) (fraction); higher = more growth (less inhibition), active = hit call of the paper; conditions: 20 µM; 24 h
In short: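 Area under the growth curve was normalised to the plate median of solvent-only wells, except on the industrial chemical plate, where row and column medians were used. Curves came from gut bacterial monocultures grown anaerobically at 37 °C in mGAM with 20 µM compound (1% DMSO), starting at OD600 0.05 and read at OD600 every hour for 24 h. The minimum OD of each curve was set to 0, and values are medians of three biological replicates grown on separate days.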

Row | Compound | growth AUC
1 | C/C(=N\NC(=O)Nc1cc(F)cc(F)c1)c1ncccc1C(=O)[O-].[Na+] | 1.12
2 | OC(Cc1ccccc1Cl)(Cn1cncn1)C1(Cl)CC1 (centres undefined) | 0.849
3 | COC(=O)C1(O)c2ccccc2-c2ccccc21 | 0.95
4 | Cc1occc1C(=O)Nc1ccccc1 | 1.16
5 | Clc1ccc(C(c2ccc(Cl)cc2)C(Cl)Cl)cc1 | 1.01
6 | CC1(C)C(C=C(Cl)Cl)C1C(=O)OC(C#N)c1ccc(F)c(Oc2ccccc2)c1 (mixture of isomers) | 1.06
7 | COc1cc(C)c(C(=O)c2c(OC)ccc(Br)c2C)c(OC)c1OC | 1.02
8 | ClC1C(Cl)C(Cl)C(Cl)C(Cl)C1Cl (centres undefined) | 1.02 and 0.946 and 1.01
9 | Cc1ccc(NC(=O)c2snnc2C)cc1Cl | 1
10 | CN(C)C(=O)C(c1ccccc1)c1ccccc1 | 1.11
11 | Cc1cnc(C2=NC(C)(C(C)C)C(=O)N2)c(C(=O)O)c1 (centres undefined) | 0.985
12 | CCNc1nc(NCC)nc(SC)n1 | 1.02
13 | O=c1oc2ccccc2c(O)c1C1CC(c2ccc(-c3ccccc3)cc2)Cc2ccccc21 (centres undefined) | 0.502
14 | Oc1ccc(-c2ccccc2)cc1 | 1
15 | CNC(=O)N(C)c1nnc(C(C)(C)C)s1 | 0.931
16 | COP(=O)(OC)Oc1ccc(SC)c(C)c1 | 0.96
17 | CC(C)N1C(=O)c2ccccc2NS1(=O)=O | 1.1
18 | COP(=O)(OC)C(O)C(Cl)(Cl)Cl (centres undefined) | 1.08
19 | CCOP(=O)(NC(C)C)Oc1ccc(S(C)(=O)=O)c(C)c1 (centres undefined) | 1.03
20 | CCOP(=S)(OCC)SCS(=O)(=O)C(C)(C)C | 1.08

Row | Compound | growth AUC
21 | CCCN(CC1CC1)c1c([N+](=O)[O-])cc(C(F)(F)F)cc1[N+](=O)[O-] | 1
22 | c1coc(-c2nc3ccccc3[nH]2)c1 | 1.09
23 | CC(Oc1ccc(Cl)cc1Cl)C(=O)O (centres undefined) | 1.04
24 | N#Cc1cc(I)c(O)c(I)c1 | 0.954
25 | CCC(C)Nc1c([N+](=O)[O-])cc(C(C)(C)C)cc1[N+](=O)[O-] (centres undefined) | 0.995
26 | c1cc2c3c(cccc3c1)CC2 | 1.05
27 | CSC1=N[C@@](C)(c2ccccc2)C(=O)N1Nc1ccccc1 | 1.08
28 | CC1(C)CN=C(NN=C(/C=C/c2ccc(C(F)(F)F)cc2)/C=C/c2ccc(C(F)(F)F)cc2)NC1 | 1.04
29 | CCOc1cc(Oc2ccc(C(F)(F)F)cc2Cl)ccc1[N+](=O)[O-] | 0.989
30 | Nc1cccc(Cl)c1Cl | 0.947
31 | CCNS(=O)(=O)C(F)(F)C(F)(F)C(F)(F)C(F)(F)C(F)(F)C(F)(F)C(F)(F)C(F)(F)F | 0.975
32 | Nc1ccc(Cc2ccc(N)c(Cl)c2)cc1Cl | 1.01
33 | COc1nc(C)nc(NC(=O)NS(=O)(=O)c2ccccc2CCC(F)(F)F)n1 | 0.954
34 | CCOP(=O)(OCC)OP(=O)(OCC)OCC | 1.19
35 | CCNP(=S)(OC)O/C(C)=C/C(=O)OC(C)C (centres undefined) | 1.13
36 | CCN(CC)N=O | 0.996
37 | COC(=O)C(C)N(C(=O)Cc1ccccc1)c1c(C)cccc1C (centres undefined) | 0.916
38 | C#CCN1C(=O)COc2cc(F)c(N3C(=O)C4=C(CCCC4)C3=O)cc21 | 1.09
39 | N#Cc1c(Cl)c(Cl)c(Cl)c(C#N)c1Cl | 0.714
